HepG2 viability: kills HepG2 cells in TGF-b inhibitor counter-screen. HepG2 CAGA-GFP viability, ATP luminescence, 18 h. 0.76% of 410,000 active. Potency, µM (top dose mostly 46.1 µM), hits mostly cytotoxic
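CellTiter-Glo luminescence gave cytotoxicity after 18 hours at 37 degrees C. The cells were HepG2 CAGA-GFP in 1% FBS DMEM, stimulated with 500 pg/mL TGF-beta after compound addition. %Activity was normalised to no-cell wells (complete cell-killing) and DMSO (no toxicity), and curves were fitted and classified.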
TDP1 block: blocks human tyrosyl-DNA phosphodiesterase 1; Q9NUW8; recombinant TDP1, AlphaScreen DNA substrate cleavage; Potency, µM (series often up to 130 µM), most hits filed as inhibitors; 0.28% of 350,000 active; AID 485290; note: nearly all actives have a fitted effect of over 40% in size
Target sequence (Q9NUW8 whole entry, looked up): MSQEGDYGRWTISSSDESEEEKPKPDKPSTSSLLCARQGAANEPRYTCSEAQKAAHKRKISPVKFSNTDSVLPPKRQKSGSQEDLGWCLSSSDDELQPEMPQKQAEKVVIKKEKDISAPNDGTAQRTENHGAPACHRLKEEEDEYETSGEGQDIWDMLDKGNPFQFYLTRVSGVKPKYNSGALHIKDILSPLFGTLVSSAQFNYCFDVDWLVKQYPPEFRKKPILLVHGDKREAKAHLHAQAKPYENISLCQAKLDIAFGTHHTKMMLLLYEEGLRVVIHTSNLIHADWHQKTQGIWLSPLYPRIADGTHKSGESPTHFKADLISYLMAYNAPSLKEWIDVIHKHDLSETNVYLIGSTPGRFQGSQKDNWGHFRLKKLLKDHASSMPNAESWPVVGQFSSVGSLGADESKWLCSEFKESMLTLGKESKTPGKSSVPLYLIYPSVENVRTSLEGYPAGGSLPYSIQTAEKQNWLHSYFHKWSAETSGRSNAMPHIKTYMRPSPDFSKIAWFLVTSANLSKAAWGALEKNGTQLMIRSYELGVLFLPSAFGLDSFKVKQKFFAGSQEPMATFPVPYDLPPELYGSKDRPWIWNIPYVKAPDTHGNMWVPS
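Enzyme-compound mixtures sat 15 min at room temperature, followed by a 5 min reaction with 15 nM final substrate and 10 min with AlphaScreen beads. Recombinant human Tdp1 was used at 1 nM final.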
TGFb inhibitor: TGF-b pathway inhibition. HepG2 CAGA-GFP TGF-b/SMAD3 reporter, GFP fluorescence, 18 h; TGF-beta stimulated, 500 pg/mL final. Potency, µM (highest dose often 46.1 µM), hits mostly inhibitors. 1.2% of 410,000 active; note: nearly all actives have a fitted effect of over 65% in size
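HEPG2 CAGA-GFP cells (1000/well, DMEM with 1% FBS) were pre-incubated 2 h at 37 degrees C, given compound by pin tool, then stimulated with TGF-beta at 500 pg/mL final for 18 h before per-cell GFP fluorescence imaging.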
IL1B secr inh: blocks inflammasome-driven IL-1 beta release. 4.7% of 360,000 active. AID 743279. THP-1 LPS/ATP IL-1B secretion, AlphaLISA, 16 h; hits give low values. activity change, % at 57.5 µM; in the data active = activity change below about -50%; inconclusive = mostly about -30% to -49%
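Secreted IL-1B measured by AlphaLISA bead assay after 16 h compound exposure of THP-1 cells; compounds (final up to 57.5 uM) added 1 h before LPS (250 ng/mL) and ATP (1.25 mM) stimulation; lower signal means less secretion.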
TDP1 cell noCPT: qHTS for Inhibitors of human tyrosyl-DNA phosphodiesterase 1 (TDP1): qHTS in cells in absence of CPT. DT40 Tdp1-/- hTDP1 cells, no CPT, ATP luminescence, 48 h. Potency, µM (series often up to 46.2 µM), usual class: inhibitors. 15% of 420,000 active; note: nearly all actives have a fitted effect of over 55% in size
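Luminescent ATP content (CellTiter-Glo) served as the growth readout. Knockout chicken DT40 cells expressing human TDP1 were exposed to compounds without camptothecin for a minimum 48 hr at 37 °C.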
TDP1 cell CPT: DT40-hTDP1 cell growth loss with CPT; chicken DT40 Tdp1-/-;hTDP1 cells + 20 nM CPT, ATP luminescence, 48 h; Potency, µM (series often up to 46.2 µM), hits mostly inhibitors; 12% of 420,000 active; AID 686979; note: nearly all actives have a fitted effect of over 55% in size
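Cell growth measured by CellTiter-Glo luminescence after a minimum 48 h, 37 C compound exposure with 20 nM CPT in Tdp1-knockout DT40 cells stably expressing hTDP1, seeded 400/well; qHTS titration format.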
Numbers stand for hits; 0 = inactive; ? = inconclusive; - = no result given; [ ] = dose if it differs, or a comment. An excerpt weighted towards active compounds, which were near 19% of everything screened. Unless noted, calls come from the whole dose curve; as a rule, active = well fitted curve in the direction sought with a large enough effect; inconclusive = small, poorly fitted or top-dose-only effect, or another doubt; inactive = no such curve, though single readings can be large; an effect the other way counts as inactive or inconclusive.

SMILES	HepG2 viability	TDP1 block	TGFb inhibitor	IL1B secr inh	TDP1 cell noCPT	TDP1 cell CPT
CCOc1ccc(-c2[nH]ncc2-c2ccc(OC)c(OC)c2)c(O)c1	0	0	0	0	3.7µM	3.7µM
COc1cccc(OCC(O)CNC(=O)c2oc3ccc(C)cc3c2C)c1 (configuration not stated)	0	0	0	0	?	0
Cc1ccccc1OCCC(=O)OCC(=O)Nc1ccc(N2CCOCC2)cc1	0	0	0	-62	?	16µM
CCN(CC)S(=O)(=O)c1ccc(N2CCN(C)CC2)c(NC(=O)c2cc(=O)c3ccccc3o2)c1	0	-	0	0	?	?
COc1ccc(C2CC(=O)c3cc(-c4nc(-c5ccc(Cl)cc5)c(C)s4)c(=O)[nH]c3C2)cc1 (configuration not stated)	0	0	0	-	1.8µM	?
COc1ccc(C(=O)/C=C/C(=O)N(CC(=O)NCCC(C)C)Cc2cccs2)c(O)c1	0	0	0	-88	?	1.8µM
CCOc1ccccc1NC(=O)CSc1ccc(-c2sc(C)nc2C)nn1	0	0	0	0	16.4µM	20.6µM
O=C(NCc1cccnc1)[C@@H]1CC=C[C@@H]2CCN(C3CCCCC3)C(=O)[C@@H]21	0	-	0	-	0	0
COc1ccc2nc3sc(C(=O)NCCCN4CCc5ccccc5C4)cc3cc2c1	0	0	?	0	16.4µM	?
COC(=O)[C@@]12CCCN1[C@H](c1ccc(SC3CCCCC3)cc1)[C@H]1C(=O)N(C)C(=O)[C@H]12	0	0	0	0	16µM	?
Cc1nc(SCC(=O)Nc2ccccc2C)cc(-c2ccccc2)n1	0	0	0	-	0	0
CC(C)CN(C)Cc1c(C(=O)N2CCc3ccccc3C2)nc2ccc(Cl)cn12	0	0	0	-83	21µM	18µM
O=[N+]([O-])c1cc(CN2CCN(c3ccccc3)CC2)c(O)c2ncccc12	0	0	?	0	4.11µM	2.06µM
CCCCCCCCN1C(=O)[C@H](CC(=O)N2CCCC2)C[C@@]2(C(=O)OC)CC(C)(C)CC=C12	-	-	-	0	?	9.2µM
Cc1oc(-c2cccc(Cl)c2)nc1CS(=O)(=O)CC(=O)NCc1ccccc1Cl	0	0	0	-	?	0
Cc1cccc(C2=NN(c3ccccc3)[C@@H](C(=O)N3CCOC3=O)[C@@H]2c2ccc(F)cc2)c1	0	0	17.8µM	0	0	0
Cn1c(=O)c2c(-c3ccccc3)n(-c3ccccc3)cc2n(C)c1=O	0	-	0	0	4.6µM	3.7µM
CN(c1ccccc1)S(=O)(=O)c1ccc(Cl)c(C(=O)NC2=NCCS2)c1	0	0	0	0	?	?
O=C(CNC(=O)c1cc(Cl)nc2ccccc12)Nc1ccccc1Br	0	0	0	0	?	0
O=C(COc1cc2oc(=O)c3c(c2cc1Cl)CCC3)N1C[C@H]2C[C@@H](C1)c1cccc(=O)n1C2	0	-	0	0	0	0
O=C(NCCN1C(=O)S/C(=C\c2ccc(Cl)cc2)C1=O)c1ccc(F)c(S(=O)(=O)N2CCOCC2)c1	0	0	?	0	5.8µM	6.5µM
O=C(O)/C=C/c1ccc2ccccc2n1	0	0	0	-71	0	?
CCOc1ccc(NC(=O)CCn2cccn2)cc1	0	0	0	-	0	0
CCOc1ccc(-n2ccc(=O)c(C(=O)Nc3ccc(S(=O)(=O)Nc4ncccn4)cc3)n2)cc1	0	0	0	0	0	?
CCOC(=O)COc1cccc2c(=O)n(CC(=O)NCc3ccc(F)cc3)ccc12	0	-	?	0	0.52µM	0.58µM
SMILES	HepG2 viability	TDP1 block	TGFb inhibitor	IL1B secr inh	TDP1 cell noCPT	TDP1 cell CPT
O=C1/C(=C/c2cccnc2)SC(=S)N1Cc1ccco1	0	-	0	-97.0	20.6µM	23.1µM
Cc1ccc(NC(=O)c2oc3ccc4c(c3c2C)C(=O)CC(C)(C)O4)c(C)c1	0	0	?	-	?	?
O=c1ccn(Cc2ccccc2)c(SCc2ccccc2)n1	0	-	0	0	?	0
CC(=O)c1ccc(CCCc2ccc(C(C)=O)cc2)cc1	0	-	0	?	?	?
CCn1c2ccccc2c2cc(NC(=O)c3ccco3)ccc21	0	0	0	-52	?	?
Cn1c(=O)c2c(nc(N3CCCCCC3)n2CC(=O)c2ccccc2)n(C)c1=O	0	0	0	0	?	0
NC(=O)c1ccccc1NC(=O)/C=C/c1ccc(Cl)cc1	0	0	0	0	16µM	?
COc1ccc(Cl)c(-c2cc(C(=O)NCc3ccc(C(F)(F)F)cc3)[nH]n2)c1	0	-	0	0	?	16µM
Cc1ccc(NC(=O)NCc2ccc3c(c2)OCO3)cc1C	0	-	?	-63	0	0
COc1ccc(N(C(=O)c2ccc(C)cc2)S(=O)(=O)c2ccc(Cl)cc2)cc1	0	0[2.28 µM]	0	-	?	?
O=C(N1CCOCC1)N1[C@H](COCc2ccccc2)C=CS1(=O)=O	0	-	0	0	0	0
CN(C(=O)c1cc2c(s1)-c1ccccc1S(=O)(=O)C2)c1ccccc1F	0	0	?	0	?	0
COc1ccc(N=C2C(=O)Nc3ccccc32)cc1	0	0	0	0	0	0
C[C@]1(Cn2ccnn2)[C@H](C(=O)O)N2C(=O)C[C@H]2S1(=O)=O	-	-	-	-	0	0
O=C(CCl)Nc1cc(SCC(O)CO)cc([N+](=O)[O-])c1 (configuration not stated)	0	0	2.82µM	-101.3	?	4.61µM
CCc1cccc(C)c1Nc1nc2ccccc2n2cnnc12	0	-	?	0	?	0
COc1ccc(OCCNC2CCCC2)cc1	0	0	0	0	0	0
CCC(CC)N1CCN(Cc2nc3ccc([N+](=O)[O-])cc3c(=O)n2-c2ccccc2F)CC1	0	-	0	0	?	0
Cc1oc(-c2ccccc2NC(=O)c2ccccc2)nc1CNC(=O)C1CC(=O)OC12CCCCC2 (configuration not stated)	-	-	-	-	0	0[9.04 µM]
CC(C)=C1C2CCC1C1C(=O)N(NC(=O)COc3ccc(Cl)c(C)c3)C(=O)C21 (configuration not stated)	0	0	0	-68	0	0
COc1ccc(S(=O)(=O)N(Cc2cccs2)C2CCCC2)cc1	0	0	0	0	12µM	18µM
Cc1ccc(-c2noc(CN(C3CCCCC3)S(=O)(=O)c3ccc(F)cc3)n2)cc1	0	0	0	-	18µM	?
O=[N+]([O-])/C=C/c1cn(Cc2ccccc2)c2ccccc12	0	0	?	-69.9	11.6µM	18.4µM
Cc1ccc(-n2nc3c(N4CCC(C(=O)NCCc5cccs5)CC4)nnc(C)c3c2C)cc1	0	0	?	0	29µM	26µM
O=C(O)c1cccc(Nc2nc(-c3cccnc3)nc3ccccc23)c1	0	0	0	0	?	?
Cc1nc2ccccc2n1S(=O)(=O)c1cc(C(=O)O)ccc1Cl	0	-	0	0	0	0

High-throughput results (PubChem BioAssay)
